About 900 (1.7%) of roughly 53,000 compounds showed an effect of 50% or more. Many of the other results were omitted from the sample, so strong results are more common in it than they were.
The compounds below were run on Mycobacterium tuberculosis (assay: Cornell - Phenotypic assay to identify agents that inhibit growth of Mycobacterium tuberculosis). Conditions: 10 mM as filed; unlikely as a test dose.
Type: functional
Design: scale not given: direction of the effect not stated beside the values
For `COc1cccc(-c2noc3c2CN(c2nc(C)ncc2C)CC3)c1`, the “Percent Effect” value was 77.03%.
With `NS(=O)(=O)c1ccc(N2CCN(CCCc3cn[nH]c3)CC2)cc1` the “Percent Effect” value was -32.06%.
`N#Cc1nccnc1N1CCC(COCc2ccccc2)C1` (stereo not drawn) was tested, and the “Percent Effect” value was 4.332%.
In the case of `CCCc1nc(N[C@H]2COC[C@@H]2N2CCCCC2)c2cnn(C)c2n1`, the “Percent Effect” value is reported as 6.118%.
In the case of `Cc1cc(NCCO)nc2[nH]nc(N)c12`, the “Percent Effect” value is reported as 15.94%.
With `CC(=O)NCc1cc2n(n1)CCN(Cc1cccc(Cl)c1Cl)C2` the “Percent Effect” value was 13.71%.
In the case of `CC1Cc2ccccc2N1Cc1occc1C(=O)OCC(N)=O` (stereo not drawn), the “Percent Effect” value is reported as 46.11%.
For `c1cc2n(n1)CC(CNCc1ccc(OC3CCCCC3)nc1)CN2` (stereo not drawn), the “Percent Effect” value was 102.7%.
`CC(C)c1n[nH]c(C(=O)Nc2ccnn2C(C)C)c1Br` was tested, and the “Percent Effect” value was -19.54%.
`Cc1cccnc1CN1CCN(c2noc(-c3ccccc3)n2)CC1` was tested, and the “Percent Effect” value was 16.84%.
`Cn1ncc2c(NCC3CCCN3c3cccnn3)ncnc21` (stereo not drawn) was tested, and the “Percent Effect” value was 19.68%.
For `OC(CN1CCC(c2ccn[nH]2)CC1)c1ccccc1F` (stereo not drawn), the “Percent Effect” value was 11.88%.
With `O=C(O)C1CCCN1c1nc(-c2ccc(Cl)cc2)cc(C(F)(F)F)n1` (stereo not drawn) the “Percent Effect” value was 38.69%.
With `COCCN1CCC2(CCN(Cc3ccc(OC)cc3)CC2)C1=O.O=C(O)C(F)(F)F` the “Percent Effect” value was -13.5%.
For `CCCn1ncc(-c2ccnc(NC3CCSC3)n2)c1C` (stereo not drawn), the “Percent Effect” value was -4.809%.
`O=C(Nc1ccc(OCc2cccc(F)c2)c(F)c1)C1COCCO1` (stereo not drawn) was tested, and the “Percent Effect” value was 18.87%.
In the case of `CC(NC(=O)N1CCN(c2ccc(Cl)cc2)CC1)C(=O)N1CCSCC1` (stereo not drawn), the “Percent Effect” value is reported as 21.43%.
`CC(C)NC(=O)[C@@H](NC(=O)N1CCN(c2ccc(Cl)cc2)CC1)C(C)C` was tested, and the “Percent Effect” value was 70.57%.
In the case of `Cc1cnn(CCNCc2ccc(OCc3csc(C)n3)cc2)c1`, the “Percent Effect” value is reported as 22%.
In the case of `CC1=C(C(=O)N2CCOC(Cc3cccc(C(F)(F)F)c3)C2)OCCO1` (stereo not drawn), the “Percent Effect” value is reported as 22.58%.
With `O=C(c1cc(COc2ccc3c(c2)OCO3)[nH]n1)N1CCSCC1` the “Percent Effect” value was 102%.
`Cc1cc(C(=O)NCCN2CCCc3ccccc32)[nH]n1` was tested, and the “Percent Effect” value was -6.129%.
In the case of `CC(Oc1ccccc1C(F)(F)F)C(=O)NCC(N)=O` (stereo not drawn), the “Percent Effect” value is reported as -32.94%.
For `Cn1c(C(=O)N2CCC(CC(N)=O)CC2)c(Cl)c2ccccc21`, the “Percent Effect” value was -5.817%.
For `COc1ccccc1NC(=O)c1ccc(C)n1C`, the “Percent Effect” value was 27.91%.
With `CCCn1ncc(-c2ccnc(NC3CC(C)(C)NC(C)(C)C3)n2)c1C` the “Percent Effect” value was -32.04%.
For `Cc1cc(NC(=O)Cc2ccccc2O)c[nH]c1=O`, the “Percent Effect” value was 77.58%.
For `CCOc1ccc(C(C)Nc2ncnc3c2CCNC3)cc1OCC` (stereo not drawn), the “Percent Effect” value was 51.31%.

— ChEMBL document CHEMBL3988442, “University of Dundee, Small-Polar-MMV Screening Library” (2021)
